Compound activity: PubChem BioAssay, National Center for Advancing Translational Sciences (NCATS)
FLuc inh: blocks purified firefly luciferase enzyme activity | P08659 | purified P. pyralis luciferase, luminescence, biochemical | Potency, µM (top dose mostly 115 µM), actives largely listed as inhibitors | hit rate 2.5% among 76,000 | AID 1347043; also: nearly all actives have a fitted effect of over 65% in size
Target sequence (P08659 whole entry, looked up): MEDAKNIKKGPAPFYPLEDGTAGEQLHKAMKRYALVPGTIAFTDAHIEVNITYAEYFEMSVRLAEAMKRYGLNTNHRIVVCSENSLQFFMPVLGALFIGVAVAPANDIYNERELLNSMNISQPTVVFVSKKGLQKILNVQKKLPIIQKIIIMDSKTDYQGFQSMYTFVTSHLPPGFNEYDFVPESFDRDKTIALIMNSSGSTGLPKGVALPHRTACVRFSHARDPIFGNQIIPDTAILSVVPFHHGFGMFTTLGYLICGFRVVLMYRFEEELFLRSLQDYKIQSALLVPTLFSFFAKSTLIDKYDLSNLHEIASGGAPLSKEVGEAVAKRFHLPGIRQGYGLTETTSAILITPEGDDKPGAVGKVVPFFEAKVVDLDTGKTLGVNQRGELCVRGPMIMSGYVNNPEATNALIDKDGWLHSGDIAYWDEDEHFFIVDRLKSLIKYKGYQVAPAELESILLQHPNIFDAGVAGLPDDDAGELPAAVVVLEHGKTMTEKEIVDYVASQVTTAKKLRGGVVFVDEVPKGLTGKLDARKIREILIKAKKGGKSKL
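FLuc 10nM, D-luciferin 10uM, ATP 10uM, Mg acetate 10mM, Tris acetate pH 7.5, Tween/BSA; cpd qHTS; enzyme added last; CCD luminescence.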
NIH3T3 tox: NIH 3T3 cell cytotoxicity. NIH 3T3 viability, CellTiter-Glo ATP luminescence, 48-72 h. Potency, µM (series often up to 96.7 µM), usual class: inhibitors. hit rate 4.3% among 94,000. AID 1345082; also: nearly all actives have a fitted effect of over 55% in size
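Cytotoxicity was measured by CellTiter-Glo ATP luminescence after 48 or 72 h compound exposure at 37 °C. Mouse NIH 3T3 fibroblasts were seeded at 400 cells/well and dosed by 23 nL pin transfer.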
SNCA viab count: cell viability loss counter-screen | Potency, µM (titrated, usually from 57.1 µM), most hits filed as cytotoxic | HEK-293-SNCA-luc viability, GF-AFC fluorescence, 24 h | hit rate 0.12% among 150,000; also: nearly all actives have a fitted effect of over 30% in size
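Cytotoxicity counterscreen: after 24 h compound treatment of genome-edited SNCA-luciferase HEK-293 cells, live-cell protease substrate GF-AFC read by fluorescence after 30 min; activity scaled between DMSO (0%) and medium-only (-100%), curves Hill-fitted.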
SNCA expr inh: inhibitors of alpha-synuclein (SNCA) gene expression | HEK-293 SNCA-luciferase knock-in, luminescence, 24 h | Potency, µM (series often up to 57.2 µM), most hits filed as inhibitors | AID 1671194 | hit rate 0.17% among 140,000; also: nearly all actives have a fitted effect of over 45% in size
NPR1 antag: antagonists of human natriuretic peptide receptor Npr1. P16066. HEK293 hNpr1 GloSensor cGMP, ANP-stimulated luminescence. Potency, µM (titrated, usually from 46.3 µM), most hits filed as inhibitors. hit rate 1.6% among 76,000; calls by dose curve; also: nearly all actives have a fitted effect of over 60% in size
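HEK293 cells stably expressing human Npr1 and cGMP GloSensor pGS-40F, loaded 2 h with 2% GloSensor reagent, given compound 30 min at room temperature. Luminescence read before and 20 min after 0.1 nM hNppA.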
HEK cytotox: kills HEK 293 cells; hit rate 6.6% among 94,000; HEK 293 viability, ATP luminescence (CellTiter-Glo), 48-72 h; AID 1345083; Potency, µM (top dose mostly 115 µM), hits mostly inhibitors; also: nearly all actives have a fitted effect of over 60% in size
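qHTS cytotoxicity; HEK 293, 250 cells/well; compound pinned; 48 or 72 hr, 37 degree Celsius, 5% CO2, 95% humidity; CellTiter-Glo, 10 min RT; luminescence (ATP).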
Npr1 antag conf: hNpr1 antagonism, confirmation assay; AID 1347044; Potency, µM (doses to about 57.6 µM), actives largely listed as inhibitors; HEK293 hNpr1 cGMP GloSensor luminescence, ANP-stimulated; shares compounds with NPR1 antag; hit rate 76% among 1,400; calls by dose curve; also: nearly all actives have a fitted effect of over 70% in size
Npr2 selectivity: hNpr2 antagonism, selectivity versus Npr1 | shares compounds with NPR1 antag | AID 1347046 | hit rate 67% among 1,400 | Potency, µM (titrated, usually from 57.6 µM), usual class: inhibitors | HEK293 hNpr2 GloSensor cGMP luminescence, CNP-stimulated; calls by dose curve; also: nearly all actives have a fitted effect of over 70% in size
FLuc inh counter: FLuc enzyme inhibition, Npr1 counter-screen | shares compounds with NPR1 antag | purified FLuc enzyme, luminescence, Km substrate | Potency, µM (top dose mostly 57.6 µM), actives largely listed as inhibitors | hit rate 0.7% among 1,400 | AID 1347047
GloSensor ctrl: counter-screen for Npr1 antagonists: GloSensor control cell line; Potency, µM (doses to about 57.6 µM), usual class: inhibitors; HEK293 GloSensor cGMP, SNP-stimulated, luminescence; hit rate 69% among 1,400; shares compounds with NPR1 antag; calls by dose curve; also: nearly all actives have a fitted effect of over 70% in size
Numbers stand for hits; . = inactive; ? = inconclusive; / = not tested or not shown; [ ] = dose if it differs, or a comment. This is a sample that favours compounds with a hit; in the whole collection about 7.4% have one here. Unless noted, calls follow the shape of the dose curve; as a rule, active = well fitted curve in the direction sought with a large enough effect; inconclusive = small, poorly fitted or top-dose-only effect, or another doubt; inactive = no such curve, though single readings can be large; an effect the other way counts as inactive or inconclusive.

SMILES | FLuc inh | NIH3T3 tox | SNCA viab count | SNCA expr inh | NPR1 antag | HEK cytotox | Npr1 antag conf | Npr2 selectivity | FLuc inh counter | GloSensor ctrl
Cn1nc(C2CCCC2)cc1NC(=O)c1ccc(C(F)(F)F)cc1 | / | ? | ? | . | / | ? | / | / | / | /
COc1cccc(-c2noc(CC3CCN(C(=O)c4ccccc4C)CC3)n2)c1 | . | ? | . | . | 12.6µM | ? | 12.2µM | 17.2µM | . | 12.2µM
O=C(NC1CCCN(c2cc(-c3ccc(Cl)cc3)[nH]n2)C1)c1ccoc1 (stereo not given) | ? | ? | ? | . | . | ? | / | / | / | /
O=C(Nc1cccnc1)c1nc2c(o1)CCN(Cc1ccc(F)cc1F)CC2 | . | ? | . | . | 32µM | ? | 40µM | 40µM | . | 35µM
Cc1nn(C)c(C)c1CCCN(C)C(=O)c1ccc2c(c1)C(O)CCCCCN2C (stereo not given) | . | ? | . | . | 11.2µM | 35.5µM | 12.2µM | 13.7µM | . | 9.68µM
COc1ccc(CN2C[C@@H]3C(=O)N(Cc4ccc5c(c4)OCO5)C(=O)[C@@H]3C2)cc1OC | . | . | . | . | 14µM | ? | 17µM | 19µM | . | 12µM
COc1ccc(F)cc1-c1cccc(C(=O)NCCNC(=O)c2ccccn2)c1 | / | ? | . | . | / | ? | / | / | / | /
COc1ccc(-c2noc(CC3CCN(C(=O)CCCc4ccccc4)CC3)n2)cc1 | . | ? | . | . | ? | 28µM | 17µM | 19µM | . | 19µM
O=C(NCC1CCCCC1)C1CCc2nnc(C3CCN([S+](=O)([O-])c4ccccc4Cl)CC3)n21 (stereo not given) | / | ? | .[12.5 µM] | . | / | ? | / | / | / | /
O=C(Nc1cccc(F)c1)C1CCN(C(=O)c2ncn3c2COC(c2ccc(F)cc2)C3)CC1 (stereo not given) | . | . | . | . | ? | ? | ? | . | . | ?
COc1cccc(CC(=O)NC2CCN(c3cc(-c4ccc(Cl)cc4)[nH]n3)CC2)c1 | . | . | . | . | ? | . | ? | ? | . | ?
CC(=O)c1ccc(NC(=O)c2cc3n(n2)CC(c2ccc(Br)cc2)OC3)cc1 (stereo not given) | . | . | . | . | ? | ? | / | / | / | /
CC1(C)[C@H](Cc2cc(COC(=O)c3cccs3)on2)C[C@@H]1NC(=O)c1cccs1 | . | ? | . | . | 25µM | ? | 35µM | 35µM | . | 40µM
COc1ccccc1OCCC1CCN(C(=O)NCC(C)C)C1 (stereo not given) | . | . | . | . | . | . | / | / | / | /
Cn1ncc2c(C(=O)Nc3ccccc3Cl)cc(-c3ccc(Cl)cc3Cl)nc21 | / | . | . | . | / | . | / | / | / | /
COC(=O)c1cn([C@H]2CO[C@H]3[C@@H]2OC[C@@H]3NC(=O)C2CC2)nn1 | . | . | . | . | . | . | / | / | / | /
O=C(Nc1ccc2c(c1)OCCO2)N1CCC(Cc2nncn2-c2ccccc2)CC1 | / | . | . | . | / | . | / | / | / | /
Cc1ccc(NC(=O)N2Cc3[nH]cnc3C[C@H]2c2nc(-c3ccncc3)no2)cc1 | . | . | . | . | . | . | / | / | / | /
Cc1ccc(S(=O)(=O)N2CCc3c(C(=O)NCC(C)C)cccc32)cc1 | . | ? | . | ? | ? | ? | ? | ? | . | ?
O=C(NC1CCCC1)C1CCN(c2nccc(Nc3ccccc3F)n2)CC1 | / | ? | . | . | / | ? | / | / | / | /
O=C(NC1CCN(Cc2ccccc2)CC1)c1cc2n(n1)CC(c1ccc(Cl)cc1)OC2 (stereo not given) | . | ? | . | ? | 10µM | ? | 19µM | 17µM | . | 12µM
COc1ccc(CCC(=O)N2CCCC(n3cc(-c4nc(-c5ccccc5)no4)nn3)C2)cc1 (stereo not given) | ? | ? | . | . | 12.6µM | ? | 24.3µM | 24.3µM | 12.2µM | 24.3µM
Clc1cccc(CN2CC[C@H](c3nc4ccccc4[nH]3)C2)c1 | . | ? | . | . | 25.1µM | 20µM | 39.6µM | ? | . | ?
O=C1CC2(CCN(C(=O)c3ccc(Cl)cc3)CC2)Oc2ccccc2N1 | / | . | . | ? | / | ? | 17µM | 19µM | . | 12µM
CC(C)(C)OCC1CN(Cc2cccc(F)c2)[S+](=O)([O-])c2cccnc2O1 (stereo not given) | / | . | . | . | / | ? | / | / | / | /
SMILES | FLuc inh | NIH3T3 tox | SNCA viab count | SNCA expr inh | NPR1 antag | HEK cytotox | Npr1 antag conf | Npr2 selectivity | FLuc inh counter | GloSensor ctrl
O=C(c1ccc2c(c1)OCO2)N1CCC2(CC1)N=C(c1ccc(Br)cc1)NO2 | . | ? | . | . | 13µM | ? | 22µM | 19µM | . | 17µM
COc1ccc(Nc2cnc3ccc(-c4ccccc4OC)nn23)cc1OC | . | ? | . | . | 28µM | ? | 25µM | 25µM | ? | 22µM
Cc1ccc(OCC(=O)NCC23CCCC=C2NC(=O)CC3)cc1 (stereo not given) | / | . | . | . | / | . | / | / | / | /
COc1ccc(-c2cc(N3CCC(NC(=O)c4cc(Cl)ccc4F)C3)n[nH]2)cc1 (stereo not given) | . | ? | . | . | . | ? | / | / | / | /
O=C(C1CCN(c2nc(-c3ccccc3)nc3c2CCC3)CC1)N1CCNCC1 | . | ? | ? | . | . | ? | / | / | / | /
Cc1ccc(NC(=O)N2CCC3(CC2)CC(Cc2nc(-c4ccccc4)no2)CCO3)cc1C (stereo not given) | . | ? | . | . | 10µM | ? | 12µM | 15µM | . | 12µM
Cc1cccc(NC(=O)N2CCC3(CCNC(=O)CC3)CC2)c1 | / | . | . | . | / | . | / | / | / | /
CC1=C[C@@H](CNC(=O)c2ccccn2)[C@H](C(C)C)C[C@H]1Cc1nnc(-c2ccncc2)o1 | . | ? | . | . | 14µM | 22µM | 18µM | 22µM | . | 18µM
COc1ccc(-c2cc3c(ccn3C)c(C(=O)NCCC(N)=O)n2)cc1OC | ? | ? | . | ? | . | . | / | / | / | /
CCOc1ccccc1NC(=O)N1CCC2(CCC2NC(=O)COC)CC1 (stereo not given) | / | . | . | . | / | . | / | / | / | /
N#Cc1ccccc1CN1CCCC(C(=O)NCc2ccccc2)CCNC(=O)CC1 (stereo not given) | . | . | . | . | 3.98µM | . | 13.7µM | 6.11µM | . | .
COC(=O)N1CCN(CCn2nc3n(c2=O)CCCC3)CC1 | / | . | / | / | / | . | / | / | / | /
O=C(CCCc1ccccc1)N1CCC2(CC1)CC(Cc1nc(-c3cccnc3)no1)CCO2 (stereo not given) | . | ? | ? | . | 16µM | 35µM | 22µM | 19µM | . | 19µM
